Only some compounds are listed: those with a hit (about 9.9% of all), similar ones and a draw of the others.
KB-V1 cytotox: KB-V1 MDR subline cytotoxicity; KB-V1 MDR cells viability, CellTiter-Glo, 72 h; Potency, µM (doses to about 46.1 µM), hits mostly cytotoxic; hit rate 3.4% among 400,000; further: potency means the concentration at half of the fitted maximal effect; on the % scale 0 is the no-effect control and ±100 the full control effect; nearly all actives have a fitted effect of over 60% in size
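Following 72 h at 37 degrees C with compound, KB-V1 cell viability was read by CellTiter-Glo luminescence, medium being phenol-red-free DMEM plus 10% FBS; concentration-response parameters came from normalized, curve-fitted qHTS data.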
KB-3-1 tox: kills parental KB-3-1 adenocarcinoma cells. KB-3-1 viability, CellTiter-Glo ATP luminescence, 72 h. Potency, µM (top dose mostly 46.1 µM), most hits filed as cytotoxic. hit rate 1.4% among 400,000. AID 1347075; further: potency means the concentration at half of the fitted maximal effect; on the % scale 0 is the no-effect control and ±100 the full control effect; nearly all actives have a fitted effect of over 60% in size
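Multi-concentration cytotoxicity screen in KB-3-1 cells grown in DMEM lacking phenol red with 10% FBS. After 72 h at 37 °C with compound, ATP-dependent luminescence was recorded.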
IL-1B inflam inh: blocks inflammasome-driven IL-1 beta release; activity change, % at 57.5 µM; THP-1 LPS/ATP IL-1B secretion, AlphaLISA, 16 h; stronger effect = lower value; hit rate 4.7% among 360,000; in the data active means activity change below about -50%; inconclusive means mostly about -30% to -49%; further: on the % scale 0 is the no-effect control and ±100 the full control effect
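Secreted IL-1B measured by AlphaLISA bead assay after 16 h compound exposure of THP-1 cells; compounds (final up to 57.5 uM) added 1 h before LPS (250 ng/mL) and ATP (1.25 mM) stimulation; lower signal means less secretion.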
MCF10A rereplic: induces DNA re-replication in MCF 10a normal breast cells. MCF 10A DNA re-replication, Hoechst nuclear intensity, 48 h. Potency, µM (series often up to 46.1 µM), inactives show at the highest dose activity, positive = re-replication, actives largely listed as activators. hit rate 2.9% among 350,000. AID 624296; further: potency means the concentration at half of the fitted maximal effect; % of control where 0% means no effect; nearly all actives have a fitted effect of over 50% in size
SW480 rereplic: DNA re-replication induction in SW480 cells. AID 624297. hit rate 1.8% among 340,000. Potency, µM (top dose mostly 46.1 µM), without a hit: top-dose re-replication activation, usual class: activators. SW480 DNA re-replication, Hoechst DNA content imaging, 48 h; further: potency means the concentration at half of the fitted maximal effect; % of control where 0% means no effect; nearly all actives have a fitted effect of over 55% in size
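Cells (250 per well) received 23 nL compound or DMSO by pin tool and were kept 48 hr at 37 C, 5% CO2. Nuclei were then stained with Hoechst for 40 min and scanned for DNA content.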
An asterisk follows results filed as active; i = inactive; ? = inconclusive; / = no result given; [ ] = another dose, or the depositor's remark. Unless noted, the call rests on the fitted dose curve; in most records, active means well fitted curve in the direction sought with a large enough effect; inconclusive means small, poorly fitted or top-dose-only effect, or another doubt; inactive means no such curve, though single readings can be large; an effect the other way counts as inactive or inconclusive.

SMILES	KB-V1 cytotox	KB-3-1 tox	IL-1B inflam inh	MCF10A rereplic	SW480 rereplic
Cc1ccc(N(Cc2cc3ccccc3[nH]c2=O)C(=O)c2cccc(Cl)c2)cc1	i	i	/	/	/
CC(NC(=O)c1cc2c(s1)CS(=O)(=O)C2)c1ccccc1 (stereo unspecified)	?	i	-5	-8%	1%
O=S(=O)(/C=C/c1ccccc1)Oc1ccccc1	i	?	-89*	?	?
O=C(NNc1ncc(C(F)(F)F)cc1Cl)c1ccc(Cl)c(Cl)c1	i	i	10	-4%	-17%
COc1cc(O)c(C(CCN2CCCCC2)c2ccc3c(c2)OCO3)c(OC)c1 (stereo unspecified)	i	i	-81*	9%	-9%
Nc1nc(CCl)nc(N(c2ccccc2)c2ccccc2)n1	16µM*	?	-102*	?	1.2µM*
Cc1nc(N2CCN(c3ccccn3)CC2)c2c(C)c(C(=O)Nc3ccccc3F)sc2n1	?	21µM*	-9	1%	-5%
C[C@H]1CN(CCc2ccccc2)C(=O)[C@@H]1CC(=O)Nc1ccc(Br)cc1	i	i	10	/	/
C#CC(=O)N(c1cc(OC)ccc1OC)C(C(=O)NC1CCCC1)c1cccs1 (stereo unspecified)	?	15µM*	-120*	26%	0.15µM*
O=[N+]([O-])c1ccc(N(CC2CO2)S(=O)(=O)c2ccccc2)cc1 (stereo unspecified)	i	i	-73*	10%	-6%
C[C@H]1O[C@@H](O[C@H]2[C@@H](O)C[C@H](O[C@H]3[C@@H](O)C[C@H](O[C@H]4CC[C@@]5(C)[C@H](CC[C@@H]6[C@@H]5C[C@@H](O)[C@]5(C)[C@@H](C7=CC(=O)OC7)CC[C@]65O)C4)O[C@@H]3C)O[C@@H]2C)C[C@H](O)[C@@H]1O	0.41µM*	0.18µM*	-63*	?	0.41µM*
CC[N+](CC)(CC#Cc1ccccc1)CC#Cc1ccccc1	i	8.2µM*	-81*	5%	15%
O=C(c1ccco1)N1N=C(c2ccc(Cl)cc2)CC1c1ccco1 (stereo unspecified)	i	?	?	-15%	-1%
CCOc1ccccc1NC(=S)N1CCN(c2cccc(OC)c2)CC1	i	?	46	14%	?
CCn1c(C)c(C(C)=O)c(N2CCN(c3cccc(Cl)c3)CC2)nc1=S	i	i	-5	-2%	-1%
Cc1ccc(NC(=O)NNC(=O)c2snnc2C)cc1	i	i	13	-3%	2%
CC1=Nc2cc(C(=O)NCCCOC(C)C)ccc2Sc2ccc(C)cc21	4.1µM*	2.9µM*	43	9.2µM*	6.5µM*
CCOC(=O)CSC1=NC(=O)/C(=C/c2ccc(Br)cc2)S1	i	i	-64*	?	20%
Oc1ccc(/C=N/NC(=S)Nc2cccnc2)cc1O	i	i	57	-2%	-1%
C=CCn1c(SCC(=O)c2[nH]c(C)c(C(=O)OCC)c2C)nc2scc(-c3ccc(OC)cc3)c2c1=O	?	4.6µM*	45	?	?
CN(C)CCNc1ncnc2c1sc1nc(N3CCOCC3)c3c(c12)CC(C)(C)SC3	?	?	-80*	21µM*	?
CN(C(=O)c1ccc(N2CCOCC2)c([N+](=O)[O-])c1)C1CCCCC1	i	i	-8	-3%	6%
COc1ccccc1N1CCN(CC(O)c2c(C)[nH]c3ccccc23)CC1 (stereo unspecified)	i	i	-3	18µM*	?
COc1ccc(CNC(=O)COc2ccc(C(=O)c3ccc(F)cc3)cc2)cc1	?	?	-8	1.2µM*	?
COC(=O)c1ccc(N/C=C/C(=O)c2ccc(OC)c(OC)c2)cc1	i	i	0	?	-5%
O=C(CN1CCOCCOCCOCC1)Nc1ccccc1	i	i	-7	-13%	0%
